According to PubChem BioAssay (NCI):
The panel holds about 79,000 compounds, 15% with a hit somewhere; the sample as a whole holds those more often. Rule as the data show it: active = growth inhibition above about 70%; inactive = the rest.

Experiments:
[1] = NCI Yeast Anticancer Drug Screen. Data for the rad50 strain (AID 155);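 also: 0% = growth of vehicle-only cultures of the same strain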; details: S. cerevisiae rad50 strain growth inhibition, stronger effect = higher value; at 50.0 µM unless noted
Procedure, shortened: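 Vehicle-treated cultures provide the reference for the growth inhibition reported for compound-exposed, repair-deficient yeast.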

[2] = NCI Yeast Anticancer Drug Screen. Data for the mec2-1 strain (AID 157); details: S. cerevisiae mec2-1 strain, stronger effect = higher value; at 50.0 µM unless noted
Procedure, shortened: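 Compounds were applied to mec2-1 yeast cells. Their growth was then compared with that of vehicle-treated cultures to give growth inhibition.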

[3] = NCI Yeast Anticancer Drug Screen. Data for the sgs1 mgt1 strain (AID 161);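 also: 0% = growth of cultures given vehicle only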; details: S. cerevisiae sgs1 mgt1 strain, stronger effect = higher value; at 50.0 µM unless noted
Procedure, shortened: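 Percent growth inhibition was derived by comparing compound-exposed mutant yeast with vehicle-exposed cultures. The strain carries alterations in DNA damage repair.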

[4] = NCI Yeast Anticancer Drug Screen. Data for the cln2 rad14 strain (AID 165);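 also: 0% = growth equal to vehicle treated cultures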; details: S. cerevisiae cln2 rad14 strain, stronger effect = higher value; at 50.0 µM unless noted
Procedure, shortened: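 Strain: cln2 rad14 yeast, altered in cell cycle control and DNA damage repair. Read-out: growth inhibition vs vehicle.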

[5] = NCI Yeast Anticancer Drug Screen. Data for the bub3 strain (AID 167); details: S. cerevisiae bub3 mutant strain, stronger effect = higher value; at 50.0 µM unless noted
Procedure, shortened: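 Mutant yeast screening strain plus compound; vehicle-treated cultures serve as the 0% inhibition reference.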

[6] = NCI Yeast Anticancer Drug Screen. Data for the mlh1 rad18 strain (AID 175); details: S. cerevisiae mlh1 rad18 strain growth inhibition, stronger effect = higher value; at 50.0 µM unless noted
Procedure, shortened: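 A repair-deficient yeast strain is exposed to test compound, and growth is scored relative to vehicle-treated controls.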

Measured: growth inhibition

COc1ccc(-c2cc(-c3ccco3)c(C#N)c(=O)[nH]2)cc1
inactive: [1] 3.95% | [2] 6.2% | [3] 14.2% | [4] 14.2% | [5] 8.65% | [6] 27.3%

N#CCCC(CC#N)N1CCN(CCO)CC1 (stereo not given)
inactive: [1] -35.1% | [2] -43.9% | [3] -18.7% | [4] -21.2% | [5] -0.95% | [6] -39.4%

CC(=O)OC1CCC2(C)C(CCC3C2C(=O)C(OC(C)=O)C2(C)C3CC3OC4(CCC(C)CO4)C(C)C32)C1 (stereo not given)
inactive: [1] -10.5% | [2] -19.9% | [3] -11.2% | [4] 3.6% | [5] -23.9% | [6] -6.9%

CNC(=O)Nc1cccc(C(=O)O)c1
inactive: [1] -0.3% | [2] -16.8% | [3] -11.1% | [4] -50.9% | [5] 4.35% | [6] 4.35%

CCC(CC)C(=O)NCCNC(=O)C(CC)CC
inactive: [1] 5.45% | [2] -0.9% | [3] 14.2% | [4] -30.1% | [5] -10.6% | [6] -17.2%

C=C1[C@@H](O)C[C@@H]2C[C@@]3(C)[C@H](C(C)(C)C[C@@H]3O)C12O (stereo not given in full)
inactive: [1] -4.25% | [2] -17.5% | [3] -20.9% | [4] 5% | [5] -19% | [6] -20.2%

COc1cccc(OC)c1NC(=O)C(=O)Nn1c(NNC(=O)c2ccncc2)nc2ccccc2c1=O
inactive: [1] 28.6% | [2] 26.5% | [3] 4.65% | [4] -30.1% | [5] 35% | [6] 38.4%

CCCOC(=O)c1cccnc1
inactive: [1] -13.2% | [2] -29.6% | [3] -14.7% | [4] 0.7% | [5] -6.75% | [6] -8.65%

CCN(CC)C(=O)c1cc(OC)c(C(=O)N(CC)CC)cc1OC
inactive: [1] -21.9% | [2] -0.35% | [3] 4.15% | [4] -15.2% | [5] -9.4% | [6] -8.2%

CCCCC1=C(c2ccccc2)/C(=N/Nc2ccc([N+](=O)[O-])cc2[N+](=O)[O-])c2ccccc21
inactive: [1] 12.7% | [2] -1.45% | [3] 5.65% | [4] -2.85% | [5] 1.2% | [6] 9%

Nc1nccs1
inactive: [1] -0.45% | [2] -0.65% | [3] 4.75% | [4] 9.4% | [5] -3.15% | [6] 25.7%

Cc1ccc(C2=Nc3cc(C)c(Cl)cc3S(=O)(=O)NN2)cc1
inactive: [1] -29.1% | [2] -24.9% | [3] -48.8% | [4] -5.2% | [5] -18.5% | [6] -26.8%

CCN(CC)Cc1c(/C=C\c2cc(OC)c(OC)c(OC)c2)ccc(OC)c1O
inactive: [1] -7.05% | [2] 4.4% | [3] 14.1% | [4] 9.55% | [5] 15.3% | [6] -64%

C=C(C)C(C(=O)OCC)C(=O)OCC
inactive: [1] 3.4% | [2] -2.75% | [3] 7.4% | [4] 10.5% | [5] -21.8% | [6] -4.85%

Cc1ncc(CN=Cc2ccc(Cl)cc2)c(N)n1
inactive: [1] 9.8% | [2] 17% | [3] -9.45% | [4] -12% | [5] 8.9% | [6] 13.2%

O=C(O)/C=C/C(=O)NCCCCCCNC(=O)/C=C/C(=O)O
inactive: [1] 4.55% | [2] -26.4% | [3] 2% | [4] -8.7% | [5] -16.9% | [6] -15.1%

CCOC(=O)C1=C(O)C[C@]2(O)C3CC=C(C)[C@@H]4CCO[C@](OC)(C[C@H]2C1)[C@]34C(=O)OC (stereo not given in full)
inactive: [1] 1% | [2] 12.8% | [3] 8.35% | [4] 1% | [5] -1.1% | [6] 13.1%

COC(=O)c1ccc(Oc2nc3ccc(C(F)(F)F)cc3nc2-c2ccccc2)cc1
inactive: [1] -11.9% | [2] -31.9% | [3] 14.3% | [4] -34.1% | [5] -23.8% | [6] -19.1%

Cc1cccc(C)c1NC(=O)CCc1nnc2s/c(=C\c3ccc(N(C)C)cc3)c(=O)n12
inactive: [1] 29.8% | [2] 30.1% | [3] 25.6% | [4] 0.15% | [5] 4.85% | [6] 10.3%

CC(=O)NC1=NC(=O)/C(=C/c2ccc3c(c2)OCO3)N1C
inactive: [1] 4.7% | [2] 2.85% | [3] -3.3% | [4] 3% | [5] 5.5% | [6] 10.9%
